# In ChEMBL document CHEMBL4513216, “Probing the Open Global Health Chemical Diversity Library for Multistage-Active Starting Points for Next-Generation Antimalarials” (ACS Infect Dis, 2020):
# The campaign covered roughly 68,000 compounds. About 2,700 (4%) showed an effect of 50% or more. The entries come from a sample that favours strong results as a whole.
# Test system: Plasmodium berghei
# Experiment: Screen against P. berghei liver stage (PbLuc), transformed with Luciferase, at 2uM
# Assay type: functional, HepG2
# Details: tested at 2 uM
row,SMILES,INHIBITION [%]
1,CCOc1ccccc1N1CCN(C(=O)NCc2cc[nH]n2)CC1,56.02
2,CC(C)N1CCCn2nc(C(=O)NCCc3ccccn3)cc2C1,-31.6
3,Cc1cc(CNCC2CNc3ccnn3C2)no1 (stereo unspecified),-10
4,O=C(CC1CC1)N[C@@H]1CN(Cc2ccccn2)C[C@@H]2CCCO[C@@H]21,-5.84
5,Cc1c(F)cccc1S(=O)(=O)NCC(C)(C)CC(C)O (stereo unspecified),15.2
6,COCC1CN(CC2CC2)Cc2ncn(CC3CC3)c21 (stereo unspecified),-21.31
7,OCC1CCCN1c1cc(NCc2cc3ccccc3o2)ncn1 (stereo unspecified),-15.36
8,O=C(CCNc1ncccn1)NCc1ccc(Br)s1,64.22
9,CC(NC(=O)c1ccoc1)C(=O)N(C)Cc1cccc(C(F)(F)F)c1 (stereo unspecified),2.51
10,CCOc1cccc(NS(=O)(=O)c2cc(C)c(C(=O)O)s2)c1,40.85
11,Cc1cc(C(=O)N2CCN(CC(O)Cn3cccn3)CC2)c(C)o1 (stereo unspecified),12.62
12,C[S+]([O-])CCNC(=O)N1CCSC2(CCCCC2)C1 (stereo unspecified),-66.38
13,CCCC(=O)N1CCN(CCN(C)C)c2nc(C)ccc2C1,19.51
14,Cn1cnc2c1CCN(Cc1ccc(C(=O)N3CCCC3)cc1)C2,51.21
15,O=C(Cc1ccc(S(=O)(=O)C(F)F)cc1)N1CCCC1,33.7
16,O=c1c(=CS(=O)(=O)Nc2ccc(Cl)cc2)[nH]c(=O)n2cccc12,50.52
17,COc1cc(C)nc(N2CCN(C(=O)CCc3ccsc3)CC2)n1,1.77
18,CC(C)CN1C(=O)CC[C@H]2CN(Cc3ncc[nH]3)CC[C@H]21,20.74
19,COCCN1CCC(CNC(=O)C2(c3cc(C)cc(C)c3)CCC2)C1 (stereo unspecified),-36.13
20,Cc1cnc(C(C)(C)NC(=O)NCc2ccc(C#N)cc2F)s1,16.79
21,CN(C(=O)Cc1cccs1)C1CCN(c2ccccn2)CC1,16.89
22,CC(C)C(=O)N1CCC12CCCN(C(=O)c1ccccc1)C2 (stereo unspecified),-1.55
23,c1cc(OCc2ccc3c(c2)OCO3)ccc1CNC1CC1,1.13
24,Cc1cnn(CC2CCCCN2C(=O)c2csc(C)n2)c1 (stereo unspecified),53.58
25,O=C1NCC2(CCCN(C(=O)c3ccc4c(c3)OCCO4)CC2)O1 (stereo unspecified),24.36
26,O=C(c1cccc(CO)n1)N1CCCC1c1nc2cc(F)ccc2[nH]1 (stereo unspecified),-20.6

row,SMILES,INHIBITION [%]
1,N#Cc1cccc(NC(=O)C2CCCN2c2nccs2)c1 (stereo unspecified),6.77
2,CC(C)OCCCN(CC(=O)N1CCNCC1)C(=O)c1ccc(F)cc1,-20.36
3,COc1ccc2c(c1)CCCC2CC(=O)NCC(C)(C)C(=O)O (stereo unspecified),53.98
4,Cc1ccc(CNC(=O)Cn2nc(-c3ccc(F)cc3)oc2=O)cc1F,1.6
5,NC(=O)CN1C(=O)CO[C@H]2CN(Cc3ccccc3)C[C@H]21,41.93
6,CCOCC1CN(C(=O)c2ccncn2)Cc2cnn(CC)c21 (stereo unspecified),4.99
7,CN1C(=O)C2(CCN(CCO)C2)c2ccccc21 (stereo unspecified),59.33
8,Cc1nn(C)c(N(C)C)c1CNCc1cccnc1N1CCOCC1,28.81
9,Cc1nn(C)c2nc(N3CCCCC3c3ccc(F)cc3)sc12 (stereo unspecified),8.3
10,Cc1ccc2c(c1)SCC(=O)N2CC(=O)N1CCC[C@H]1c1nc(C)no1,22
11,Cc1nccn1C1CCCN(C(=O)c2ccnc(-n3ccnc3)c2)C1 (stereo unspecified),-13.24
12,COc1ncc(CN2CCC3(CCNC(=O)CC3)CC2)cn1,0.85
13,Cn1cnc2c1CCN(Cc1csc(-c3ccccc3)n1)C2,6.3
14,CN(Cc1ccco1)C(=O)Nc1cc(C(F)(F)F)c[nH]c1=O,19.35
15,CCOc1ccc(NC(=O)N2CCOC(C(N)=O)C2)cc1Cl (stereo unspecified),51.4
16,O=C1CO[C@@H]2CN(CC3CCOC3)C[C@H]2N1Cc1cccc(F)c1 (stereo partly specified),-12.84
17,CCCn1nc2c(cc1=O)CN(CCN1CCCC1=O)CC2,-33.39
18,O=C(N1CCCC1)N1CCc2onc(COc3cccnc3)c2C1,11.79
19,CC(=O)N1CCCC(C(=O)NCCc2ccc(F)c(Br)c2)C1 (stereo unspecified),63.17
20,CS(=O)(=O)N1CCN2C(=O)N(C3CCOCC3)C[C@H]2C1,35.89
21,OC1(c2ccccc2F)CCN(Cc2ccccc2N2CCCC2)CC1,14.73
22,CC(C)c1cc(=O)[nH]c(-n2nc(C3CC3)cc2N)n1,16.98
23,COc1ccccc1C(O)CNCc1c(C(C)C)nn(C)c1N(C)C (stereo unspecified),63.95
24,Cc1noc(C(C)Nc2ccc3oc(C)nc3c2)n1 (stereo unspecified),10.04
25,COc1cc(OC)c(C2CC(=O)Oc3cc(C)[nH]c(=O)c32)c(OC)c1 (stereo unspecified),14.96
